# High-throughput results as filed in PubChem.
# In the library only some 3.4% were active in any assay of this set; here they are far more common.
# ADAM17 inh: inhibitors of human ADAM17 | P78536 | recombinant ADAM17, EDANS/DABCYL FRET peptide cleavage | inhibition, % at 6.95 µM | 370,000 tested, 0.83% active;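 active means inhibition above the mean of compounds lying between control limits plus 3 SD, set per campaign, cut at about 8.5% in these data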;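 further: 0% = DMSO-only wells as the low control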
# HGIII-sPLA2 inh: Blocks human group III sPLA2 activity; QFRET BODIPY PC-A2 liposome hydrolysis, fluorescence; 370,000 tested, 0.56% active; inhibition, % at 12.2 µM; Q9NZ20;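 active means inhibition above mean plus 3 SD of compounds lying within the high and low control bounds, cut at about 19% in these data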;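 further: 0% = median of test compound wells and 100% = no enzyme DMSO wells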
# ADAM10 inh: ADAM10 inhibition, QFRET primary screen; O14672; recombinant ADAM10, EDANS/DABCYL FRET peptide cleavage, 3 h; inhibition, % at 7 µM; 370,000 tested, 0.62% active; AID 720582;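 active means inhibition above a per-campaign cutoff equal to the mean of compounds falling between control-based bounds plus 3 SD, cut at about 20% in these data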;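 further: 0% = DMSO wells while the 100% control is not disclosed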
# KLK7 zymogen act: activators of human kallikrein-7 zymogen | purified proKLK7, EDANS-DABCYL substrate fluorescence; 100% is mature enzyme control, 0% vehicle | activation, % at 7 µM | 370,000 tested, 0.9% active | AID 652039 | P49862;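 active means activation above the mean of all tested compounds plus 3 SD, computed per campaign excluding outliers beyond control limits, cut at about 13% in these data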
# NRP1-CendR mod: NRP-1/CendR interaction modulation | O14786 | FAM-RPARPAR peptide binding to NRP-1, fluorescence polarization | inhibition, % at 25 µM | 360,000 tested, 0.85% active | AID 602438;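 active means inhibition or corrected inhibition above about 18%, plus a signal ratio from 0.5 to 1.5, limit read from the data, passing the limit was not always enough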
# Target sequence (O14786 whole entry, looked up): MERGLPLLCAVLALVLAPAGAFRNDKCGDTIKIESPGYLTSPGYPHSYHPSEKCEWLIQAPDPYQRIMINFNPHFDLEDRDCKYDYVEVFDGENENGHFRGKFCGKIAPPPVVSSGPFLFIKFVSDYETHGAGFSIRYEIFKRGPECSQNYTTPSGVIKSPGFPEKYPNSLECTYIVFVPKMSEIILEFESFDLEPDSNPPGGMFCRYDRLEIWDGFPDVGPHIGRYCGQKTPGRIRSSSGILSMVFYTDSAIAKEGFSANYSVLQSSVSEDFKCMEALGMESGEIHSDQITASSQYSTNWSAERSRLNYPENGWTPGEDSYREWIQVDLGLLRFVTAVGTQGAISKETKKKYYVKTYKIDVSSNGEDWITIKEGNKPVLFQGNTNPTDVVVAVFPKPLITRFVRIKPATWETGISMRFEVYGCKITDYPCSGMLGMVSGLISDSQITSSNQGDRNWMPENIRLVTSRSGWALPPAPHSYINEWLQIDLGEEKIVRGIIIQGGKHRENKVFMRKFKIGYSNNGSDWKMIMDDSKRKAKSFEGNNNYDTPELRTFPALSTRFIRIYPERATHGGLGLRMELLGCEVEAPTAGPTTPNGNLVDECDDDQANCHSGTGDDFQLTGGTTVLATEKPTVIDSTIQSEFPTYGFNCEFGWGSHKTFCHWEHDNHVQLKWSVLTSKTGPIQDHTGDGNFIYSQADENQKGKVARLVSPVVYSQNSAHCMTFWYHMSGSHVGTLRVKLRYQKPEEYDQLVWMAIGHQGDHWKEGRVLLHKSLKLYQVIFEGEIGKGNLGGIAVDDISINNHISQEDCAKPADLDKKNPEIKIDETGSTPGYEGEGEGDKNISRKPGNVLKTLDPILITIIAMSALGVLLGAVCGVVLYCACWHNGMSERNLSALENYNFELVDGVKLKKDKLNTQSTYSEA
# proKLK7 act conf: confirmation of human kallikrein-7 zymogen activators; shares compounds with KLK7 zymogen act; purified proKLK7, EDANS-DABCYL substrate fluorescence; scaled: vehicle 0, mature enzyme 100; activation, % at 7 µM; 3,200 tested, 68% active; AID 686949;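 active means activation, as change over the incubation, above the mean of all tested compounds plus 3 SD, cut at about 13% in these data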
# EDANS interfere: optically interferes with EDANS-DABCYL signal, flagging KLK7 hits | 3,200 tested, 80% active | shares compounds with KLK7 zymogen act | AID 686952 | EDANS-DABCYL substrate fluorescence interference, no enzyme, 4 h; solvent 0%, active enzyme control 100% | activation, % at 7 µM;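 active means activation above the all-compound mean plus 3 SD, ignoring values outside control-based bounds, cut at about 4.8% in these data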;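 further: value is the 4 h activation minus the activation read at time zero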
# K7 EDANS ctr: optically interferes with EDANS-DABCYL fluorescence, kallikrein-7 activator counter-screen; shares compounds with KLK7 zymogen act; EDANS-DABCYL peptide fluorescence interference, no enzyme; EC50, µM; 250 tested, 20% active; AID 720493;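 active means compounds that raise the fluorescence signal in this interference counterscreen, with EC50 at or below 10 µM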;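 further: intact quenched peptide substrate alone read at 355 nm excitation and 520 nm emission; signal is fluorescence gain from T0 to T4 after four hours at room temperature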
# The depositor's hits bear a star; i = inactive; x = no result given.
SMILES,ADAM17 inh,HGIII-sPLA2 inh,ADAM10 inh,KLK7 zymogen act,NRP1-CendR mod,proKLK7 act conf,EDANS interfere,others
CN(Cc1ccccc1)C(=O)c1[nH]cnc1C(=O)NCCCCCNC(=O)OC(C)(C)C,2,1,10,0,-1,x,x,
O=C(N/N=C/c1cccnc1)c1ccc(S(=O)(=O)N2CCCCCC2)cc1,-10,1,-26,-31,-1,x,x,
CCCCOc1ccc(C(=O)NC2CCCCN(Cc3ccccc3C)C2=O)cc1 (stereo not given),0,0,1,0,x,x,x,
CC(=O)Nc1ccc(-c2nc3ccc(NC(C)=O)cc3o2)cc1,-350,16,i,33*,-4,26*,16*,K7 EDANS ctr=>69
COC(=O)C1CN(C2CCCC2)CCS(=O)(=O)N1Cc1ccc(C(F)(F)F)cc1 (stereo not given),-1,-4,2,0,x,x,x,
CCCN(CCC)CCNC(=O)CCC(=O)Nc1ccc2nc(N3CCN(C)CC3)cc(C)c2c1,i,13,i,25*,10,120*,121*,
CCOC(=O)c1[nH]c2ccc(C)cc2c1N,-5,-6,-10,-4,-6,x,x,
COC(=O)[C@H](C(C)C)N(CCCc1cn(Cc2ccc(C)cc2)nn1)S(=O)(=O)c1ccccc1Br,1,-16,8,0,x,x,x,
O=C(O)c1cc(-c2cccs2)nc2cc3c(cc12)OCCO3,i,-1,i,30*,-4,42*,50*,
CCCCN(C)C(=O)CNc1nnnn1-c1ccccc1,-1,-1,1,-1,x,x,x,
COCC(=O)Nc1cc(C)cn(Cc2cccc(C(F)(F)F)c2)c1=O,-4,12,-10,-1,-3,x,x,
O=C(c1cc2c(ccc3ccccc32)oc1=O)N1CCN(CCO)CC1,-322,3,i,26*,-5,9,9.8*,
Oc1ccccc1-c1nc(NCc2ccco2)c2ccccc2n1,-1,-6,12,13*,-3,2,13*,
COc1ccc(-c2cn3nc(SCC(=O)NCC4CCCO4)ccc3n2)cc1 (stereo not given),i,1,i,95*,4,52*,70*,
CCNC(=O)C[C@H]1CC[C@H]2[C@@H](COc3ccc(NC(=O)Nc4ccccc4)cc3C(=O)N2C)O1,-10,-14,-1,1,x,x,x,
COc1ccc(C2Nc3ccccc3C(=O)N2NS(C)(=O)=O)c(OC)c1 (stereo not given),-253,-4,i,69*,3,11,15*,
CCN(CC)CCn1nc2c3c(cccc3c1=O)-c1ccccc1-2,-14,-4,-59,18*,2,-5,-14,
CCOc1ccc(NC(=O)CN2CCN(c3ccccc3C)CC2)cc1S(=O)(=O)N1CCCC1,-3,-7,-4,0,7,x,x,
O=C(Nc1cccc(-c2nnn(CC(=O)N3CCc4ccccc4C3)n2)c1)C1CCC1,2,-13,9,0,-3,x,x,
CCCCNC(=O)CN1C(=O)c2cccc(N)c2C1=O,-127,4,-349,-30,13,x,x,
Cc1ccc(C)n1-c1nccc(-c2ccco2)n1,i,1,i,81*,-8,113*,127*,
CCCCCN1CCCCC(NC(=O)c2c(F)cccc2F)C1=O (stereo not given),-2,1,4,0,x,x,x,
COc1ccc(N(CC(=O)Nc2cccc(C(=O)O)c2)S(=O)(=O)c2c(C)noc2C)cc1,4,-26,-1,17*,-9,-1,0,
CN(C)c1oc(/C=C/c2ccccc2)nc1C#N,i,8,i,58*,-8,69*,62*,
CNc1cccc(-c2cc(OC)c(OC)c(OC)c2)n1,-18,6,-64,0,0,x,x,
SMILES,ADAM17 inh,HGIII-sPLA2 inh,ADAM10 inh,KLK7 zymogen act,NRP1-CendR mod,proKLK7 act conf,EDANS interfere,others
CCCCNC(=S)NNC(=O)CCn1cc(C)cn1,-3,12,1,0,-1,x,x,
Cc1cccc2c1-c1sc(C(=O)NCCCN3CCCC(C)C3)cc1CO2 (stereo not given),i,-17,i,48*,-1,62*,70*,
C/C(=N/NC(=S)Nc1cccc(C)c1)c1cccc([N+](=O)[O-])c1,-1,-6,-6,0,-2,x,x,
Cc1ccc2nc3ccc(N4CCN(C)CC4)nn3c(=O)c2c1,-76,3,-227,40*,-10,12,13*,
CCCCN(CC)CCCNC(=O)c1cc2cc3ccc(C)cc3nc2o1,-440,-7,i,22*,-7,8,13*,
CC(=O)c1cc(-c2ccc([N+](=O)[O-])cc2)c(=O)n2c1CCC2,0,2,5,0,x,x,x,
O=C(Nc1nc2ccccc2s1)c1cccc(S(=O)(=O)N2CCc3ccccc32)c1,-1,-7,4,0,-18,x,x,
Cc1cc(=O)n2ccccc2c1C#N,i,0,i,48*,5,70*,70*,
Cc1ccccc1CC(=O)Nc1ccc2c(c1)c(=O)n(C)n2-c1ccccc1F,-377,-3,i,8,-2,x,x,
CN(CCC#N)C(=O)COC(=O)c1cc(Cl)cc(Cl)c1N,-473,-4,i,16*,7,12,11*,
CCn1c2ccccc2c2cc(C=NNC(=O)c3ccoc3C)ccc21,-29,2,-130,-27,x,x,x,
Cc1c(O)c(CN2CCCCC2)cc2c3c(c(=O)oc12)CCC3,i,-1,i,44*,-8,73*,76*,
CCC(C)(C)n1nnnc1CN(Cc1cc2cc(OC)c(OC)cc2[nH]c1=O)C1CCCC1,-115,1,-375,16*,-6,-12,-8,
CCN1C(=O)c2cccc3c(S(=O)(=O)NCc4cccnc4)ccc1c23,-213,-2,i,53*,19,71*,78*,
Cc1cc(C)cc(NC(=O)NCCCN2CCN(c3ccc(F)cc3)CC2)c1,3,-11,3,1,x,x,x,
Cc1ccsc1/C=C1\Oc2cc(O)ccc2C1=O,-7,-50,-22,15*,128,21*,24*,
O=C(CSc1cccc2cccnc12)OCC(=O)c1ccc(Br)cc1,-12,-1,-33,6,-16,x,x,
